From PubChem BioAssay AID720551 (National Center for Advancing Translational Sciences (NCATS), 2013) come the findings set out here.

The whole screen tested about 340,000 compounds, of which about 1,300 (0.38%) were called active. Shown is part of a subset that was picked to be rich in actives. Values without a mark were called inactive.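 Rule for the calls: active = maximum activity change below -70%; inconclusive = maximum activity change between -70% and -50%; inactive = maximum activity change above -50%.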
% is set by controls: 0 for no effect and ±100 for the full control effect.

Chain of Voltage-gated inwardly rectifying potassium channel KCNH2 (Homo sapiens) (Q12809 whole entry, looked up): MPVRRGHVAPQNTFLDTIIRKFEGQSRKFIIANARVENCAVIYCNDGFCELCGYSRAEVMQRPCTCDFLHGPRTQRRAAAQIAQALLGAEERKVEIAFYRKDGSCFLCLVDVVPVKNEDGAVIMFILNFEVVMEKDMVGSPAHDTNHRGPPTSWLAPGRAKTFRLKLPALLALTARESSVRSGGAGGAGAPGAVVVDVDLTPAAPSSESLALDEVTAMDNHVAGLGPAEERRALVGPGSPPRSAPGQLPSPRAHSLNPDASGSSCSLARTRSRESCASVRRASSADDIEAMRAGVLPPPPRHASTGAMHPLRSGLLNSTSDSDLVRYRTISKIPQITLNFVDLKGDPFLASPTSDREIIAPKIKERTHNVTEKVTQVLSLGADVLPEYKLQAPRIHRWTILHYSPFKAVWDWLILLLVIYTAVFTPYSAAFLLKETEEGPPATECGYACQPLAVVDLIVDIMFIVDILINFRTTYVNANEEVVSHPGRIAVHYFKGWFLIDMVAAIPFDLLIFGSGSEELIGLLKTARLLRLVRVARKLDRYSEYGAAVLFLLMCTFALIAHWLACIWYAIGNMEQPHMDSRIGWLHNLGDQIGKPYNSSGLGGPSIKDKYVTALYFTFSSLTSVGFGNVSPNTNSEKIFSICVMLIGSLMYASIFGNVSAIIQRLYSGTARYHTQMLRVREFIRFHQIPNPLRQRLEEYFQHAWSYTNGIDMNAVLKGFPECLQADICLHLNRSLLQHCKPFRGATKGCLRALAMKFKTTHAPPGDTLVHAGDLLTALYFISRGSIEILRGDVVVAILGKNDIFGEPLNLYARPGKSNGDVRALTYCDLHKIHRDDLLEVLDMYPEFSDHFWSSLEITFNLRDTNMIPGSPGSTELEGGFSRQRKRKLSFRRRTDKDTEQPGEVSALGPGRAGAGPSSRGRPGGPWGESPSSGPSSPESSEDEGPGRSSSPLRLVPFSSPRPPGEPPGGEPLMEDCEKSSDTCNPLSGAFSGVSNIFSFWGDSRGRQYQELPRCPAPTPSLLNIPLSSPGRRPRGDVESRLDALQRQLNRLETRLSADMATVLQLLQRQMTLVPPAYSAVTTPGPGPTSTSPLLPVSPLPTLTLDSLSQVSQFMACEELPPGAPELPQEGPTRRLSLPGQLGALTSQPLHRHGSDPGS

The target in the test is Voltage-gated inwardly rectifying potassium channel KCNH2 (Homo sapiens) (UniProt Q12809). The experiment in a line: qHTS for Inhibitors of KCHN2 3.1: Wildtype qHTS. As to conditions: U2OS, BacMam KCNH2, thallium flux FluxOr; at 1.84 µM; stronger effect = lower value. A digest of the protocol:
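U2OS cells were transduced with wild-type KCNH2 virus (2.03 x 10^8 / mL) for 4 h at room temperature, then cultured overnight at 37 C. Thallium flux was read with FluxOr dye. Rate constants were normalized to DMSO controls.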
(In general: Quantitative high-throughput screening tests each substance at several concentrations.)
With `O=S(=O)(c1cccc(C(F)(F)F)c1)N1c2ccccc2-n2cccc2C1c1cccnc1` (stereo unspecified), the activity change is -12.2%.

For `O=C1OCCC1=COCCCCOC=C1CCOC1=O`, the activity change is 0.218%.

On to `CC(C)c1cc(C(=O)NC2CCCCCC2)c2ccccc2n1`, for which the activity change was 1.65%.

Turning to `Cc1csc(=O)n1CCC(=O)OCC(=O)Nc1ccc(N2CCOCC2)cc1`, the activity change was -7.46%.

For the compound `Cc1ccc(S(=O)(=O)N(C)C)cc1NC(=O)COC(=O)/C=C/c1cccs1`, the activity change is -3.39%.

For `CSc1ncc(C(=O)NCCCc2ccccc2)c(C)n1`, the activity change is 11.2%.

Take `COc1ccccc1C(=O)NCc1nnc(SC(C)C(=O)Nc2nccs2)n1C` (stereo unspecified): the activity change was -5.03%.

As to `COc1ccc(NC(=O)CSc2nnnn2-c2cccc(OC)c2)cc1`, the activity change was 52.5%.

Consider `CCN1CCCC1CNc1ncnc2c1[nH]c1ccc(F)cc12` (stereo unspecified), for which the activity change is -81.9% (active).

For `COc1ccc(NC(=O)N(C)C[C@@H]2OCc3cn(nn3)CCCC(=O)N([C@H](C)CO)C[C@H]2C)c(OC)c1`, the activity change was 3.91%.

`COc1ccc(NC(=O)N2CCCC2C(=O)NCc2ccccc2Cl)cc1` (stereo unspecified): the activity change was -3.26%.

Turning to `O=C(O)c1ccccc1Cc1ccc(F)c2ccccc12`, the activity change is 3.97%.

Regarding `O=C(NCCOc1ccccc1)N1[C@H]2CC[C@@H]1C=C(c1ccc(F)cc1OCc1ccccc1)C2`, the activity change was 2.38%.

In the case of `CCCCN1C(N)=NC[C@@H]1Cc1ccccc1`, the activity change is -3.39%.

Consider `CCc1ccc(NC(=O)CN2CCC(C(=O)c3ccc(OC)cc3)CC2)cc1`, for which the activity change is 1.48%.

Take `CC(C)CC(=O)NC(=S)Nc1cc(C(=O)O)ccc1Cl`: the activity change is -19.3%.

In the case of `COc1ccc(CN2CCC(c3nc4ccc(Cl)cc4[nH]3)CC2)cc1`, the activity change was -96.7% (active).

Take `O=Nc1c(O)cc(O)c2ccccc12`: the activity change was -0.133%.

Take `CCN(CC)C(=O)C1=C(C)N(Cc2ccc(C(C)(C)C)cc2)C(=O)C(CC(=O)NCc2cccc3ccccc23)C1` (stereo unspecified): the activity change was -4.42%.

For `COc1ccc(C(=O)NCCn2nc(C)cc2C)cc1OC1CCN(C(C)=O)CC1`, the activity change is 3.09%.

Consider `O=C(NCc1nnnn1-c1ccc(Cl)cc1)c1ccc([N+](=O)[O-])o1`, for which the activity change was 7.93%.

Regarding `COc1ccccc1C(=O)OCC(=O)NCCNC(=O)COC(=O)c1ccccc1OC`, the activity change was -4.76%.

In the case of `O=C(CN1CCCCC1)Nc1ccccc1C(=O)NC1CC1`, the activity change is 4.09%.

On to `C=CCNC(=O)c1sc(SC)cc1-c1ccc(Cl)cc1`, for which the activity change is -187% (active).

Consider `COc1ccc(CC(NC(C)=O)C(=O)NC2CCN(C(=O)Nc3ccc(C#N)cc3)CC2)cc1OC` (stereo unspecified), for which the activity change was 6.09%.

Take `COCC1CCCCN1C(=O)c1cc(COc2ccc(C)c(C)c2)on1` (stereo unspecified): the activity change is -11.8%.

`O=C(c1ccccc1)c1cc(-c2ccccn2)c(N2CCOCC2)s1`: the activity change was -186% (active).

Consider `O=C1CN(C(=O)COC(=O)c2cnc(Cl)c(Cl)c2)c2ccccc2N1`, for which the activity change was 8.42%.

On to `CC(=O)Nc1ccc(SCC(=O)NC(=O)c2ccc(Cl)cc2)cc1`, for which the activity change was 1.87%.

For the compound `CCC(c1nnnn1C1CCCC1)N(Cc1cccs1)Cc1cc2cccc(C)c2[nH]c1=O` (stereo unspecified), the activity change was -3.98%.

Take `Clc1ccc(-c2cc(-c3ccccn3)on2)c(Cl)c1`: the activity change is -93.1% (active).

`COCCCNc1nc2c(-c3cccc(C(F)(F)F)c3)nnn2c2ccccc12`: the activity change was -4.14%.

With `Cc1ccc(C=O)c([B-](F)(F)F)c1`, the activity change is -18.6%.

Consider `COc1ccc(C(=O)NC2CC2)cc1OC1CCN(Cc2cnn(C)c2)CC1`, for which the activity change was -9.12%.

Consider `CCOc1ccc(C2c3[nH]c4ccccc4c3CCN2Cc2cccn2-c2ncccn2)cc1` (stereo unspecified), for which the activity change was -74.4% (active).

Take `CC1(C)Cc2cccc(OCC(=O)N3CCN(c4ccc([N+](=O)[O-])cc4)CC3)c2O1`: the activity change was -90.2% (active).

In the case of `O=S(=O)([N-]c1nc2ccccc2nc1-[n+]1ccc(Cc2ccccc2)cc1)c1ccc(Br)s1`, the activity change is 8.23%.

As for `Cc1cccc2sc(N(CCCN(C)C)C(=O)CCS(=O)(=O)c3ccccc3)nc12`, the activity change is 3.42%.

For `O=C(CN1C(=O)NC2(CCc3ccccc32)C1=O)NC1CCCCC1` (stereo unspecified), the activity change is 12.5%.

As to `O=C(CN1CCN(C(=O)c2ccco2)CC1)Nc1ccc2c(c1)OCO2`, the activity change is -4.79%.

Take `N#Cc1ccc(OCC(=O)Nc2nc(-c3ccccn3)cs2)cc1`: the activity change is 19.3%.

Regarding `COc1ccc(C(=O)NC2CC2)cc1OC1CCN(Cc2ccc(SC)cc2)CC1`, the activity change was -117% (active).

Take `COc1cc(-c2nnc(NC(=O)CS(=O)(=O)c3ccc(Cl)cc3)o2)cc(OC)c1OC`: the activity change was -3.22%.

For `O=C(COC(=O)CSc1ccccc1)Nc1ccc(F)cc1F`, the activity change was -4.38%.

`Cc1c(C=O)c2ccccn2c1C(=O)c1ccncc1`: the activity change is -70.5% (active).

On to `CSc1ncnc2c1ncn2CCCNCC(C)c1ccccc1` (stereo unspecified), for which the activity change was -15.1%.

Take `COCCCNc1nc2c(-c3cccc(C)c3)nnn2c2ccc(Cl)cc12`: the activity change is -86% (active).

Take `CCOc1ccc(S(=O)(=O)NCCC(=O)NNC(=O)c2ccc(F)cc2)cc1`: the activity change is -9.08%.

Consider `Cc1c(NC(=O)COC(=O)/C=C/c2cccc(F)c2)c(=O)n(-c2ccccc2)n1C`, for which the activity change was 0.394%.

For `COc1ccc([C@H]2N[C@]3(CCCN(CC4CCCCC4)C3=O)[C@H]3C(=O)N(C)C(=O)[C@@H]23)cc1`, the activity change was 14.1%.

As to `N#CCSc1ccccc1NC(=O)CN1C(=O)NC(CCc2ccccc2)C1=O` (stereo unspecified), the activity change is -4.38%.

`CCOc1ccc(NC(=O)N2CCN(CC)CC2)cc1`: the activity change is 0.628%.

Consider `Cc1nc2nc[nH]n2c(=O)c1C/C=C/c1ccccc1`, for which the activity change is 1.17%.

In the case of `CCOc1ccc(NC(=O)CN2CCN(CC(=O)Nc3ccc(OC)cc3)CC2)cc1`, the activity change is -141% (active).

As for `CCCOc1cccc(C(=O)NCCCNC(=O)c2cccnc2)c1`, the activity change was -0.846%.

For the compound `O=C(CN1CCCC1)Nc1sc2c(c1C(=O)Nc1ccccc1)CCCC2`, the activity change was -93.7% (active).

Turning to `O=C(CCCN1C(=O)C(c2ccccc2)Oc2cccnc21)Nc1ccccc1Br` (stereo unspecified), the activity change was -7.82%.

`COc1ccc(S(=O)(=O)N2CCN(CC(=O)N3CCNC3=O)CC2)cc1OC`: the activity change was -3.77%.

Turning to `Cc1cc(C)c2cc(C#N)c(N3CCNCC3)nc2c1`, the activity change is 31.7%.

In the case of `O=C(NCCN1CCOCC1)c1ccc2c(c1)N(Cc1cccc(Cl)c1)C(=O)c1ccccc1S2(=O)=O`, the activity change is 2.54%.

Turning to `CCOC(=O)c1ccccc1OC(=O)Oc1ccccc1C(=O)OCC`, the activity change was -141% (active).

In the case of `NC1=CC(=O)C(=O)c2cccnc21`, the activity change is -14.1%.

Consider `Cc1ccc(NC(=O)CSc2nnc(-c3cnccn3)n2Cc2ccco2)cc1C`, for which the activity change is 8.19%.

Consider `O=C(CN1CCN(C/C=C/c2ccccc2)CC1)Nc1ccc(F)cc1F`, for which the activity change is -155% (active).

As for `CCOC(=O)C(C(=O)c1ccccc1)C(c1ccccc1)c1nccc2ccccc12` (stereo unspecified), the activity change is 3.11%.

As to `O=C(COc1ccccc1F)Nc1nc(-c2ccccn2)cs1`, the activity change is -8.89%.

For the compound `O=C(Oc1ccccc1)c1ccc2nccnc2c1`, the activity change is -169% (active).

In the case of `Cc1cc(NC(=O)[C@H](C)NC(=O)c2ccco2)ccc1Br`, the activity change was -4.82%.

As to `CC(Sc1nnc(CNC(=O)c2ccccc2F)n1C)C(=O)Nc1nccs1` (stereo unspecified), the activity change is -161% (active).

Regarding `O=C(CCN1C(=O)c2ccccc2C1=O)Nc1cccc(F)c1`, the activity change is 5.88%.

Turning to `Cc1ccc(S(=O)(=O)N2C[C@]3(O)C[C@@H]4C(=O)N(c5ccccc5)C(=O)[C@@H]4C[C@]3(OC(=O)NC3CC3)C2)cc1`, the activity change is -7.72%.

As to `CCOC(=O)c1ccc2c(c1)nc(C)n2CC`, the activity change was 12.4%.

With `c1ccc2c(c1)nnn2-c1ccncc1`, the activity change was -10.2%.

On to `COC(=O)Cn1nc(-c2ccccc2)c2cc(Cl)ccc21`, for which the activity change is -4.79%.

As for `CCOC(=O)C1(CCOc2ccccc2)CCN(Cc2ccc(C#CCCO)cc2)CC1`, the activity change is 19.1%.

In the case of `CC(C)CC(=O)NC(=S)NCc1ccccc1`, the activity change is -84.2% (active).

Consider `CN(C)/C=C(/C(=O)c1ccccc1)S(=O)(=O)c1ccc(Cl)cc1`, for which the activity change is -7.44%.

As to `O=C(NCc1ccco1)c1sc2cccc(F)c2c1Cl`, the activity change is -25.2%.

On to `O=C(COc1ccc(Br)cc1)OCC(=O)c1ccc[nH]1`, for which the activity change is -10.8%.

Regarding `COc1ccccc1NC(=O)CCN1CCN(c2ccc(Cl)cc2)CC1`, the activity change was 0.203%.

Take `O=C(COC(=O)Cc1ccc(Cl)cc1Cl)NCc1ccco1`: the activity change is 5.01%.

On to `c1ccc(Cn2nnc3c(NCC4CC4)ncnc32)cc1`, for which the activity change was -10.7%.

Regarding `Cc1ccccc1Nc1nc(N)nc(CN2CCN(c3ccccn3)CC2)n1`, the activity change was 15.1%.

On to `CCC(=O)N1CCN(c2ccccc2NC(=O)COc2cccc(C)c2C)CC1`, for which the activity change is -214% (active).

Turning to `CCc1ccccc1NC(=O)CN1CCN(C(=O)c2cc(C3CC3)nn2-c2ccccc2)CC1`, the activity change is 4.86%.

Take `CCCn1nnc(NC(=O)COc2ccc(CC)cc2)n1`: the activity change was 4.88%.
